# Rows were chosen to be rich in hits. Some 19% of all compounds tested hit in one or more screens of this group.
# DT40 TDP1 no CPT = qHTS for Inhibitors of human tyrosyl-DNA phosphodiesterase 1 (TDP1): qHTS in cells in absence of CPT; DT40 Tdp1-/- hTDP1 cells, no CPT, ATP luminescence, 48 h; Potency, µM (highest dose often 46.2 µM), inactives show at the highest dose activity change, negative = growth inhibition, hits mostly inhibitors; actives 15% (n = 420,000); note: potency is the fitted concentration of half-maximal effect; nearly all actives have a fitted effect of over 55% in size
#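 Seeded 400 DT40-hTDP1 cells/well (vehicle DMSO, no 20 nM CPT); pinned compounds; ≥48 hr at 37 °C; CellTiter-Glo luminescence as viability measure.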
# HT1080NT lethal = kills 2HG-producing HT-1080-NT fibrosarcoma cells | HT-1080-NT fibrosarcoma viability, CellTiter-Glo ATP luminescence, 48 h | Potency, µM (highest dose often 46.1 µM), for inactives: at the top dose activity, negative = less viability, usual class: cytotoxic | actives 1.6% (n = 360,000);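 note: NT is the 2HG producing partner of a matched IDH1 knockdown line; potency is the fitted concentration of half-maximal effect; 0% = DMSO-treated cells and -100% = media-only wells without cells; nearly all actives have a fitted effect of over 55% in size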
#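 Luminescent CellTiter-Glo readout after 48 hours of compound exposure at 37 degrees C defined viability of HT-1080-NT cells. Activity was normalized to DMSO wells and cell-free media wells; concentration-response curves were fitted and assigned curve classes.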
# HT1080 IDH1KD tx = HT-1080 IDH1 knockdown cell toxicity (counter line). HT-1080 IDH1 knockdown viability, ATP luminescence, 48 h. Potency, µM (series often up to 46.1 µM), inactives show at the highest dose activity, negative = toxicity, usual class: cytotoxic. actives 2% (n = 360,000). AID 686971;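 note: potency is the fitted concentration of half-maximal effect; 0% = DMSO wells and -100% = cell-free medium wells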
#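 Assay cells: HT-1080 with IDH1 knockdown, 750 per well, RPMI/5% FBS. Exposure: 48 h at 37 °C following 2 h pre-incubation. Read: CellTiter-Glo luminescence; fitted concentration-response, curve class assigned.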
# IL1B secr inh = inhibitors of inflammasome signaling (IL-1 beta secretion). THP-1 LPS/ATP IL-1B secretion, AlphaLISA, 16 h; stronger effect = lower value. activity change, % at 57.5 µM. actives 4.7% (n = 360,000); in the data active = activity change below about -50%; inconclusive = mostly about -30% to -49%
#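 Secreted IL-1B measured by AlphaLISA bead assay after 16 h compound exposure of THP-1 cells; compounds (final up to 57.5 uM) added 1 h before LPS (250 ng/mL) and ATP (1.25 mM) stimulation; lower signal means less secretion.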
# DT40 TDP1 CPT = DT40-hTDP1 cell growth loss with CPT | Potency, µM (top dose mostly 46.2 µM), for the others: top-dose activity change, negative = growth inhibition, hits mostly inhibitors | chicken DT40 Tdp1-/-;hTDP1 cells + 20 nM CPT, ATP luminescence, 48 h | actives 12% (n = 420,000) | AID 686979; note: potency is the fitted concentration of half-maximal effect; nearly all actives have a fitted effect of over 55% in size
#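 Chicken DT40 Tdp1-/- cells stably complemented with human TDP1 were seeded at 400 cells/well in medium containing 20 nM camptothecin, exposed to pin-transferred compounds, and grown at 37 °C for at least 48 hr. Viability was read as ATP luminescence.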
# uPA surface inh = cell surface uPA generation inhibition; cell surface uPA generation assay, qHTS; Potency, µM (series often up to 38.3 µM), inactives show top-dose activity change, negative = inhibition, usual class: inhibitors; actives 0.31% (n = 330,000); AID 540303; active = well fitted inhibition curve with a large enough effect; inconclusive = small, poorly fitted or top-dose-only effect; inactive = no such curve, though single readings can be large or run the other way; tested in mouse RAW 264.7 cells; note: potency is the fitted concentration of half-maximal effect; nearly all actives have a fitted effect of over 55% in size
# * = called active by the depositor; ? = inconclusive; · = no result given; [ ] = remark or other dose. Unless noted, calls come from the whole dose curve; as a rule, active = well fitted curve in the direction sought with a large enough effect; inconclusive = small, poorly fitted or top-dose-only effect, or another doubt; inactive = no such curve, though single readings can be large; an effect the other way counts as inactive or inconclusive. Unless noted, % is set by controls: 0 for no effect and ±100 for the full control effect.
SMILES,DT40 TDP1 no CPT,HT1080NT lethal,HT1080 IDH1KD tx,IL1B secr inh,DT40 TDP1 CPT,uPA surface inh
CC(=O)Nc1ccc(/C=N/Nc2nc3ccccc3[nH]2)cc1,-9%,?,?,-94*,-30%,?
CC(=O)c1cccc(-c2ccnc3c2CC(C(=O)Nc2ccc(C(C)C)cc2)O3)c1 (configuration not stated),10µM*,?,?,26,23µM*,·
COc1cccc(NC(=O)c2cnc(NS(=O)(=O)c3ccccc3)nc2)c1,?,12%,10%,42,?,·
CCOc1ccccc1CNC(=O)C1CCN(c2nc3ccccc3o2)CC1,?,-2%,-2%,?,18µM*,-16%
Cc1ccc(C(=O)Oc2ccc(Cl)c3cccnc23)cc1[N+](=O)[O-],21µM*,-1%,-20%,-16,?,-4%
CC1(C)CC(=O)C2=C(C1)NC(Nc1nc3ccccc3o1)=NC2c1cccnc1 (configuration not stated),-26%,·,·,·,?,·
CCc1ccc(C(=O)c2cnc3ccc(F)cc3c2S(=O)(=O)c2ccccc2)cc1,5.8µM*,·,·,·,5.2µM*,·
COc1ccc(Cc2c(-c3ccc(C)cc3)nc3ccc(Cl)cn23)c(C)c1,23µM*,?,?,-4,23µM*,·
CCOC(=O)c1c(NC(=O)CSc2nnc(C)s2)sc2c1CCCCC2,?,-20%,?,-2,?,1%
COc1ccccc1NC(=O)CCc1nnc2ccc(N3CCN(C)CC3)nn12,18%,1%,10%,-8,-13%,-3%
COc1cc(C(=O)N2CC(=O)Nc3ccccc32)cc(OC)c1OC,8.2µM*,?,?,63,8.2µM*,·
Cc1ccc(NC(=O)CNC2CCCCC2)cc1Cl,?,-8%,-14%,-8,?,-3%
Cc1ccc(S(=O)(=O)N2CCN(C(=O)c3c(-c4ccccc4)noc3C)CC2)cc1C,-69%,0%,-3%,33,?,-1%
Cc1ccc(-n2nc(C(=O)N3CCN(c4cc(Cl)ccc4C)CC3)c3c4ccccc4n(C)c3c2=O)cc1,-1%,·,·,·,-6%,·
CC1CCN(C(=O)COC(=O)CSc2ccc(C(N)=O)cc2[N+](=O)[O-])CC1,-5%,-9%,0%,10,-6%,-6%
Cc1ccc(N=Cc2cc3c(cc2O)OC(N)=C(C#N)C3c2ccccc2)cc1 (configuration not stated),16µM*,?,?,?,?,-5%
O=C(c1ccccn1)N(Cc1ccco1)C1(C(=O)NC2CCCC2)CCCCC1,?,13%,20%,-14,-28%,-4%
C=C(C)C1Cc2c(C)nn(-c3cccc4ccccc34)c2C1 (configuration not stated),?,?,?,32,21µM*,0%
Cc1cc2nc(-c3ccc(F)cc3)c(Cc3cccc(Cl)c3)n2c(C)c1Br,?,-3%,-5%,47,23µM*,·
CC(OC(=O)/C=C/c1ccc2ccccc2n1)C(=O)NCc1ccccc1 (configuration not stated),?,3%,11%,-75*,?,?
CCOc1ccc(C(CC(=O)O)NS(=O)(=O)c2ccc(C)cc2)cc1OC (configuration not stated),?,13%,9%,30,21µM*,7%
O=C(c1c[nH]c(C(=O)C(Cl)(Cl)Cl)c1)c1c(F)cccc1F,21µM*,?,-25%,-99*,?,0%
COc1ccc(CN2CC(=O)N(c3ccc(C)c(C)c3)C2=S)cc1OC,?,-7%,-14%,30,-3%,0%
N#C/C(=C\c1ccc(O)c(Br)c1)C(=O)NCc1ccccc1,-18%,-23%,-29%,28,-19%,-1%
CCOC(=O)c1c(NC(=S)N2CCN(C)CC2)sc(C)c1-c1ccccc1,?,?,?,?,?,-3%
SMILES,DT40 TDP1 no CPT,HT1080NT lethal,HT1080 IDH1KD tx,IL1B secr inh,DT40 TDP1 CPT,uPA surface inh
Cn1cc(S(=O)(=O)N2CCCC2)cc1C(=O)NCc1ccccc1Cl,-16%,-20%,2%,0,16µM*,-7%
CC(C)=CCc1cc([C@@H]2COc3c(ccc4c3C=CC(C)(C)O4)C2)c(O)cc1O,?,?,?,-51*,18µM*,17%
O=C(NCCCN1CCN(c2ccccc2F)CC1)c1cc2c(Cl)nc3ccccc3c2s1,15µM*,·,·,·,16µM*,·
COc1ccc(C(C)(O)c2nc(-c3ccccc3OC)cs2)cc1 (configuration not stated),13µM*,?,16µM*,20,9.2µM*,·
COc1cc(Cl)c(C)cc1NC(=O)c1ccc(CN2C(=O)CCn3nc(C)cc32)cc1,-21%,·,·,·,-14%,·
O=[N+]([O-])c1ccc2cn(C3OC(CO)C(O)C3O)nc2c1 (configuration not stated),?,-25%,-23%,-2,?,·
CCCCCn1c(-c2ccc(OC)c(OC)c2)nc2ccccc21,7.3µM*,·,·,·,?,·
CCOc1ccc(CCNC(=O)CCCn2nc(C)c3sc4ccccc4c3c2=O)cc1OCC,18µM*,·,·,·,23µM*,·
CCc1noc(C)c1C(=O)Oc1ccc(N(C)S(=O)(=O)c2ccccc2)cc1,16µM*,-12%,0%,?,23µM*,-13%
CCOC(=O)c1cc(NC(=O)Cc2ccc(S(=O)(=O)N3CCOCC3)s2)cc(C(=O)OCC)c1,?,-5%,-11%,?,23µM*,9%
Cc1cccc(NC(=O)CSc2nnc(CNC(=O)c3cccs3)o2)c1C,8%,7%,5%,17,31%,1%
COC(=O)c1cccc(NC(=O)COc2cccc([N+](=O)[O-])c2)c1,?,20%,5%,14,-13%,-9%
CCOc1cc(N2CCOCC2)c(OCC)cc1NC(=O)c1ccccc1C,?,13%,12%,-12,-25%,1%
COc1ccc(Nc2cc(C(=O)NC3CCCC3)c3ccccc3n2)c(OC)c1,?,-2%,-3%,34,?,-2%
CCOC1=C2[C@H](c3ccccc3)N(S(=O)(=O)c3ccc(C)cc3)[C@H](C(C)C)[C@H]2n2c(=O)n(-c3ccccc3)c(=O)n2C1,-11%,7%,7%,5,-11%,·
Cc1ccc(C(C(=O)NCc2ccccc2)N(Cc2ccco2)C(=O)c2snc(C(N)=O)c2N)o1 (configuration not stated),15µM*,-3%,-1%,14,?,3%
CSc1ccc(CNC(=O)CCn2ccc3cc(S(=O)(=O)N4CCC(C)CC4)ccc32)cc1,?,·,·,·,21µM*,·

# From PubChem
